This is a sample that favours compounds with a hit; in the whole collection about 6.2% have one here.
HCMV antiviral – blocks human cytomegalovirus replication. HFF cells, HCMV-luciferase reporter, 72 h; hits give low values. AID 1259415. activity change, negative = inhibition, % at 57.5 µM. hit rate 4.5% among 410,000; in the data active = activity change below about -60%; inconclusive = no clear call, values can overlap the other calls; inactive = above about -39%
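After 16 h attachment at 37C, HFF cells received test compound and HCMV-luciferase (1 PFU/cell); reporter luminescence read 72 h later, data normalized against buffer-only and known inhibitor Salinomycin.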
FMDV antiviral – blocks foot and mouth disease virus; FMDV antiviral cell-based qHTS; AID 1159524; Potency, µM (titrated, usually from 57.9 µM), inactives show at the highest dose activity change, negative = inhibition, usual class: inhibitors; hit rate 1.2% among 410,000; calls by dose curve; tested in HEK293T cells; note: read-out not given here; potency is the fitted concentration of half-maximal effect; nearly all actives have a fitted effect of over 45% in size
MARV entry inh – blocks Marburg virus binding to or entry into cells; Potency, µM (series often up to 37.8 µM), for inactives: at the top dose activity change, negative = inhibition, actives largely listed as inhibitors; Marburg virus pseudotyped entry inhibition, cell reporter; hit rate 1.8% among 300,000; calls by dose curve; tested in HEK293 cells; note: potency is the fitted concentration of half-maximal effect
Lassa entry inh – inhibitors of Lassa virus binding or cell entry | Lassa virus pseudotype entry inhibition, cell reporter | Potency, µM (titrated, usually from 37.9 µM), for the others: at the highest dose activity change, negative = inhibition, most hits filed as inhibitors | hit rate 1.2% among 300,000; calls by dose curve; tested in HEK293 cells; note: potency is the fitted concentration of half-maximal effect; nearly all actives have a fitted effect of over 50% in size
* = called active by the depositor; ? = inconclusive; . = no result given; + = active, no number; ! = not active in a repeat; [ ] = remark or other dose. % is set by controls: 0 for no effect and ±100 for the full control effect.

SMILES	HCMV antiviral	FMDV antiviral	MARV entry inh	Lassa entry inh
CC(C)Oc1ccc(C(=O)NC2=NCCS2)cc1	61	-24%	8.9µM*	?
NC(=O)C1(N2CCCCC2)CCN(Cc2nc(-c3cccs3)no2)CC1	-31	35µM*	.	.
COc1ccccc1NC(=O)CCCOc1cc(=O)n(C)c2ccccc12	-32	-13%	0%[46.1 µM]	-1%[46.1 µM]
COc1ccc2[nH]c3c(=O)n(/N=C/[C@H]4C(C)C=C(C)CC4C)c(=O)[nH]c3c2c1 (stereo partly specified)	-80*	?	-31%	-4%
CSc1nc(N)c2ncn([C@H]3O[C@H](COP(=O)(O)OP(=O)(O)O)[C@@H](O)[C@@H]3O)c2n1	.	-7%	8%	.
COc1cc(SC)ccc1C(=O)N1CCN(c2ccccc2)CC1	-2	-22%	-23%[46.1 µM]	13µM*
COC(=O)C/C=C\[C@H](C)[C@@H](OCc1ccccc1Br)C(C)C	.	.	14%[14.2 µM]	.
O=C(N/N=C/c1ccccn1)c1cc(-c2ccc(Br)cc2)nc2ccccc12	-100*	-12%	?	?
Cn1c(=O)c2cc(NC(=O)CCc3cccnc3)ccc2n1Cc1ccc(F)cc1	?	-13%	.	.
COC(=O)/C=C1\S/C(=N/NC(=O)c2ccccc2)NC1=O	-15	-8%	3%	-2%
CC(C)(C)c1ccc(C(=O)Nc2ccc(Oc3cccnc3)nc2)cc1	-66*	35µM*	9%	?
Oc1cc2c(cc1O)C(c1ccccc1)CNCC2 (stereo unspecified)	-31	-12%	16µM*!	?
COc1ccc(-c2c3c(=O)n(C)c(=O)n(C)c3cn2-c2ccccc2O)cc1	?	-22%	.	.
N#C/C(=C\c1cccc([N+](=O)[O-])c1)C(=O)NCc1ccc(Cl)cc1	-98*	?	?	0%
Cc1cccc(S(=O)(=O)Nc2cccc(-c3cn4ccsc4n3)c2)c1	-20	-22%	?	?
Cn1c(C(=O)NCc2cccs2)cc2oc3ccccc3c21	-80*	12%	0.45µM*	0.5µM*
CC(C)c1ccc2c(c1)-c1ccccc1S(=O)(=O)N2CC(=O)N1CCCCC1	24	42%	?	4%[46.1 µM]
Cc1cc(C)cc(NC(=O)N2CCC(C(N)=O)(N3CCCCC3)CC2)c1	-7	-22%	-9%[46.1 µM]	6%[46.1 µM]
O=C(O)c1ccc(/C=C2\SC(=S)N(Nc3ccccc3)C2=O)cc1	-35	13%	?	-12%
Cc1ccc(Cn2c(CNC(=O)c3ccccc3Br)nc3cccnc32)cc1	-18	12%	.	5%[46.1 µM]
CCOC(=O)c1cnc(SCc2nc(N)nc(Nc3ccccc3OC)n2)nc1N	56	.	2%	.
CN(C)Cc1cc(C(C)(C)c2cc(CN(C)C)c(O)c(CN(C)C)c2)cc(CN(C)C)c1O	12	12%	12µM*	?
CN1C[C@H](C(=O)N[C@]2(C)O[C@@]3(O)[C@@H]4CCCN4C(=O)[C@H](Cc4ccccc4)N3C2=O)C[C@@H]2c3cccc4[nH]cc(c34)C[C@H]21	.	.	1.1µM*	?
COc1ccc(C2CC(=O)Oc3c(C(CCN4CCCC(C)C4)c4ccc(N(C)C)cc4)c(OC)cc(OC)c32)cc1 (stereo unspecified)	-3	-30%	.	.
Cc1ccc(NC(=O)c2ccco2)c(NC(=O)c2ccccc2)c1	3	3%	12%[46.1 µM]	-2%[46.1 µM]
SMILES	HCMV antiviral	FMDV antiviral	MARV entry inh	Lassa entry inh
Cc1ccc(NC(=O)c2oc3ccccc3c2NC(=O)C2CCCO2)cc1C (stereo unspecified)	-82*	10%	?	?
CC(C)Cn1c(SCC#N)nc2ccccc2c1=O	-101*	0%	-20%	1%
Cc1ccc(NC(=O)C2CCN(c3ncnc4sc(C)c(C)c34)CC2)cc1S(=O)(=O)N(C)C	?	?	?	-17%
CCOc1ccccc1NC(=O)NCc1ccc2c(c1)CCN2C(=O)c1ccccc1	-82*	0%	.	?
Nc1ncnc2occ(-c3ccc(NC(=O)Nc4cc(C(F)(F)F)cc(C(F)(F)F)c4)cc3)c12	.	.	.	20µM*
CC(=O)Nc1sc2c(c1-c1nc3ccccc3s1)CN(C(C)C)CC2	-97*	-27%	.	.
COc1cccc([C@H]2C(C(=O)c3cccs3)=C(O)C(=O)N2c2cc(C)on2)c1	.	.	13%	.
O=C(NCc1ccc2[nH]c3c(c2c1)CCCC3)c1ccc(S(=O)(=O)N2CCCC2)cc1	-79*	0%	-4%	?
Cc1ccc(NC(=O)c2c(C)oc3ccc(O)c(CN4CCCCC4)c23)c(C)c1	-20	-23%	?	-3%[46.1 µM]
O=C1Nc2ccc(-c3cccnc3)cc2C1=Cc1cc(Br)c(O)c(Br)c1	.	.	.	13µM*
CC(C)CC(N)c1csc(Nc2ncccn2)n1 (stereo unspecified)	-27	6%	.	.
COc1ccccc1-c1ccnc(-n2ncc(C(=O)N3CCCCC3c3cccnc3)c2C)n1 (stereo unspecified)	.	13%	.	.
COc1cccc(CC(=O)Nc2cc(S(=O)(=O)N3CCCCC3)ccc2C)c1	25	-28%	.	.
COc1ccccc1CCN1CCCC(CN(C)CC(C)(C)CO)C1 (stereo unspecified)	51	-16%	13µM*	?
O=C(Nc1nc2ccc(F)cc2s1)C1=COCCO1	4	?	?	2.8µM*
Cc1ccc(NC(=O)Cn2cc(S(=O)(=O)N3CCCC3)c(S(=O)(=O)N3CCCC3)c2)cc1C	33	-6%	.	7%[46.1 µM]
Cc1ccc(S(=O)(=O)N(C)c2cccc3c2S(=O)(=O)N([C@H](C)c2ccccc2)C[C@@H](COCc2ccccc2)O3)cc1	-65*	.	.	.
Cc1cc(C)nc(SCc2cn3c(C)cccc3n2)n1	-12	14%	-4%	-6%
N#C/C(=C/c1ccc(Sc2nc3ccccc3[nH]2)o1)c1ccccc1F	-102*	?	-6%	-17%
CCOc1ccc(NC(=O)N(Cc2ccc(CC)cc2)Cc2cn[nH]c2-c2ccc(OC)cc2)cc1	?	?	11%[46.1 µM]	9%[46.1 µM]
CN(C)c1ccc(C=c2c3ccccc3n3c2cc(-c2ccc(Cl)cc2)[n+]3C)cc1	-99*	?	?	?
CCCCc1ccc(C(=O)Nc2ccc3nc(N(CC)CC)cc(C)c3c2)cc1	-61*	?	?	-11%[46.1 µM]
CCc1ccc(NC(=O)c2ccc3c(c2)CCN3S(C)(=O)=O)cc1	5	-7%	.	.
Cn1cnc(S(=O)(=O)N2CCC(C(=O)Nc3ccc(OC(F)(F)F)cc3)CC2)c1	-60*	-13%	.	18%[46.1 µM]
N#Cc1ccc(/C=C/C(=O)c2cccnc2)cc1	9	40µM*	?	?
SMILES	HCMV antiviral	FMDV antiviral	MARV entry inh	Lassa entry inh
COc1ccc(-c2oc3ccccc3c(=O)c2O)cc1OC	.	29%	.	.
CC1(C)CCN2CCC(C)(C)c3c(O)ccc1c32	-91*	?	.	.
Cc1ccc(C(=O)NNC(=S)NC(=O)c2ccccc2)cc1	-85*	-8%	-10%	?
Cc1ccc(NS(=O)(=O)c2cc([N+](=O)[O-])ccc2NNC(=S)Nc2cc(C)ccc2C)c(C)c1	-103*	?	?	14µM*
Cc1ccc(-c2[nH]c3ccccc3c2SCCNC(=O)c2ccc(S(=O)(=O)N(C)C)cc2)cc1	-32	-24%	?	?
O=C(C1CC1)N1CCC(Oc2cccc(C(=O)N3CCCCC3CCO)c2)CC1 (stereo unspecified)	-3	13%	.	.
CSc1ncc2c(n1)-c1ccccc1N(Cc1ccc(F)cc1)S2(=O)=O	-1	-18%	.	-3%[46.1 µM]

Assay outcomes from PubChem.
